Columns and labels:
Experiment in all cases: DAPPL (digital affinity profiling via proximity ligation, sequencing); 10 mM Tris-HCl pH 7.5, 50 mM NaCl, 1 mM DTT, 4% glycerol, room temperature, 30 min; GST-TFs on glutathione beads, 16-mer random dsDNA library, 0.1% formaldehyde crosslink after washing; high values mean tight binding
FEV = target: T1, FEV (Homo sapiens, UniProt Q99581 1-238); conditions: protein: recombinant; tags: N-terminal GST; dsDNA, one strand shown
T1 sequence: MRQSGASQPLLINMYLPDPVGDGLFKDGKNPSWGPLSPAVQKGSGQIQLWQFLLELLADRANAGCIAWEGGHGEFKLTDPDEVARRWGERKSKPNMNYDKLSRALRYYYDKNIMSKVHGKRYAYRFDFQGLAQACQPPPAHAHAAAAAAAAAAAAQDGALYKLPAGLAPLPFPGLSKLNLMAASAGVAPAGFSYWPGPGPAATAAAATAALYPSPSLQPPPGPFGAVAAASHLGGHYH
Summary of the method: (§1)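 In yeast, human transcription factors were expressed with a GST fusion, then pulled down on glutathione beads and given DNA barcodes. Pooled with a tag-only sample, they were exposed to 200 nmole of a 16-mer random double-stranded DNA library (Tris/NaCl/DTT/glycerol buffer, room temperature, 30 min), washed, crosslinked with 0.1% formaldehyde, proximity-ligated using BsaI/T4 ligase for 1 h at 37 °C, PCR-amplified and read on an Illumina NextSeq500. Each hexamer's frequency of reads for a factor, divided by the matching frequency for the tag-only sample, gives the binding signal.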

ETV5 = ETV5 (Homo sapiens, UniProt P41161 1-510); conditions: protein: recombinant; tags: N-terminal GST; dsDNA, one strand shown
Sequence of ETV5 (P41161 whole entry): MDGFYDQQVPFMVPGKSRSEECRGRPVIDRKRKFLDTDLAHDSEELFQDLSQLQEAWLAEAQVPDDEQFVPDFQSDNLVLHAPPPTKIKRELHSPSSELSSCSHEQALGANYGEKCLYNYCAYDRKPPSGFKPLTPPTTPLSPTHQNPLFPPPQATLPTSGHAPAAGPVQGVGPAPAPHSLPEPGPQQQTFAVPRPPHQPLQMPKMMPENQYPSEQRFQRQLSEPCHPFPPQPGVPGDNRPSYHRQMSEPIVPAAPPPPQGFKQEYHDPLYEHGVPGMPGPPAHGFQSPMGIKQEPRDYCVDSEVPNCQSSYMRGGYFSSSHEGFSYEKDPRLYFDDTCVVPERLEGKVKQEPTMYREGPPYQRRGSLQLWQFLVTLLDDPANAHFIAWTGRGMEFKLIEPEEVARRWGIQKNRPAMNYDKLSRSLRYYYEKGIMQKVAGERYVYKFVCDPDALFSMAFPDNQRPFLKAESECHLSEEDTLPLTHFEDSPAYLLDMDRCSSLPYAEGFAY
Summary of the method: as §1

HSF1 = HSF1 (Homo sapiens, UniProt Q00613 1-529); conditions: protein: recombinant; tags: N-terminal GST; chain copies: 3; dsDNA, one strand shown
Sequence of HSF1 (Q00613 whole entry): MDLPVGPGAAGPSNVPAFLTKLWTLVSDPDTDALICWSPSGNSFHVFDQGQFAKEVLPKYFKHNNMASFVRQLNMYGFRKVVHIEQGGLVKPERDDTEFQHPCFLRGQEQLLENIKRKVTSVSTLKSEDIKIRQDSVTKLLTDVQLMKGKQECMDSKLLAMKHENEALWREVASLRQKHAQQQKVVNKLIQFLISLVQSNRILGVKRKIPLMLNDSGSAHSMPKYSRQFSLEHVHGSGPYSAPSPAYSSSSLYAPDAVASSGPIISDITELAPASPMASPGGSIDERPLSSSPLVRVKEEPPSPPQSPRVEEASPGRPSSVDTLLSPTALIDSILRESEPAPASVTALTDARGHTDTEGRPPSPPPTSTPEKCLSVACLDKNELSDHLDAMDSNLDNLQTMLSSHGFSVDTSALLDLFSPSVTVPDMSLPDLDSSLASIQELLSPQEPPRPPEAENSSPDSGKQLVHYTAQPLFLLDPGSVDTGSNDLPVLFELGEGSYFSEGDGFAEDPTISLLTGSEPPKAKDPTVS
Summary of the method: as §1

SPIC = target: T2, SPIC (Homo sapiens, UniProt Q8N5J4 1-248); conditions: protein: recombinant; tags: N-terminal GST; dsDNA, one strand shown
T2 sequence: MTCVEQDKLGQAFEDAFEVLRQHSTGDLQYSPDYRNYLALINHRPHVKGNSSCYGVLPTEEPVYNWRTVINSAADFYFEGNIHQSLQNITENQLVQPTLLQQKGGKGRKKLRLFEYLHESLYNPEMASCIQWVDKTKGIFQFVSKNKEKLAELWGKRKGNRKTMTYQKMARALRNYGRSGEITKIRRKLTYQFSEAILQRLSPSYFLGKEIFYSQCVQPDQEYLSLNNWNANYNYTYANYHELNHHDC
Summary of the method: as §1

ELF4 = ELF4 (Homo sapiens, UniProt Q99607 1-663); conditions: protein: recombinant; tags: N-terminal GST; dsDNA, one strand shown
Sequence of ELF4 (Q99607 whole entry): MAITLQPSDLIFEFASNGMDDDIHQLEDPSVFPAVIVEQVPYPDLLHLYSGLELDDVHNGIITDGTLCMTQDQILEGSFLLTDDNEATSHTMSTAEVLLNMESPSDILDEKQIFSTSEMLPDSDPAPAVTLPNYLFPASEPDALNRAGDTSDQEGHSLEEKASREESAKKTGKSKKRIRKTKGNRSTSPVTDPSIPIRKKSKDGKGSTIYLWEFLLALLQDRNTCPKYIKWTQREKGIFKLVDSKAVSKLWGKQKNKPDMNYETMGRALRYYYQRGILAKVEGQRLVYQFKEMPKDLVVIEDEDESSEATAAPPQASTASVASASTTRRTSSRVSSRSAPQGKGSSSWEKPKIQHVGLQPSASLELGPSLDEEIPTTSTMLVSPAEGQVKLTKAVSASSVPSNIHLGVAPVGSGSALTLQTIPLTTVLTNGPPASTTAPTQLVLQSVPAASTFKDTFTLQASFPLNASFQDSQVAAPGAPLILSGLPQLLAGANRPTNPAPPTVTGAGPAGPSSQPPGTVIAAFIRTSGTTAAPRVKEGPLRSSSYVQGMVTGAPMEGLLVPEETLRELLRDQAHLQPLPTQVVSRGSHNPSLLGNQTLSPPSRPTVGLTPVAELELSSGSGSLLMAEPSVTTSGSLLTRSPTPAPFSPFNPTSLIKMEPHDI
Summary of the method: as §1

ELK4 = target: T3, ELK4 (Homo sapiens, UniProt P28324-2 1-405); conditions: protein: recombinant; tags: N-terminal GST; dsDNA, one strand shown
T3 sequence: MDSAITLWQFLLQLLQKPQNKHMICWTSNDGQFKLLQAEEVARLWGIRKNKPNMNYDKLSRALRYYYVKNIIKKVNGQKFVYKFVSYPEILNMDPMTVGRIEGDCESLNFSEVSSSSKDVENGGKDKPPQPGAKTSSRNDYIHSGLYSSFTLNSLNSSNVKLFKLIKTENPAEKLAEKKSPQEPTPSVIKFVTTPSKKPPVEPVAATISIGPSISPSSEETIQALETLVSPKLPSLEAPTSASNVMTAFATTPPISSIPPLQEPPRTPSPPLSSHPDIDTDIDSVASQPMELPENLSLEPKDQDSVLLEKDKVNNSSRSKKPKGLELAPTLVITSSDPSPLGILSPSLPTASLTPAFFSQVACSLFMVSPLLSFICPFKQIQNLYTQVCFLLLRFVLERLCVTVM
Summary of the method: as §1

ETV2 = target: T4, ETV2 (Homo sapiens, UniProt O00321 1-342); conditions: protein: recombinant; tags: N-terminal GST; dsDNA, one strand shown
T4 sequence: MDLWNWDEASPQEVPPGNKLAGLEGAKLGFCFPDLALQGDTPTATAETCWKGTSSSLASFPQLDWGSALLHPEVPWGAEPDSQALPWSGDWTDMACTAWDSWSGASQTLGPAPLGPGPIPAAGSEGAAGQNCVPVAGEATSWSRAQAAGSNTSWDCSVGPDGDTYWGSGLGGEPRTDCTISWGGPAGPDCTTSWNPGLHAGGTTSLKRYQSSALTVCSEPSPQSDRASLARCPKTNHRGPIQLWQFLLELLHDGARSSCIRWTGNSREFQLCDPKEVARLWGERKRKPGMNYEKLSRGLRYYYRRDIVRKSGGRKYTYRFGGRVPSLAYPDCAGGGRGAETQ
Summary of the method: as §1

ELF3 = target: T5, ELF3 (Homo sapiens, UniProt P78545 1-371); conditions: protein: recombinant; tags: N-terminal GST; dsDNA, one strand shown
T5 sequence: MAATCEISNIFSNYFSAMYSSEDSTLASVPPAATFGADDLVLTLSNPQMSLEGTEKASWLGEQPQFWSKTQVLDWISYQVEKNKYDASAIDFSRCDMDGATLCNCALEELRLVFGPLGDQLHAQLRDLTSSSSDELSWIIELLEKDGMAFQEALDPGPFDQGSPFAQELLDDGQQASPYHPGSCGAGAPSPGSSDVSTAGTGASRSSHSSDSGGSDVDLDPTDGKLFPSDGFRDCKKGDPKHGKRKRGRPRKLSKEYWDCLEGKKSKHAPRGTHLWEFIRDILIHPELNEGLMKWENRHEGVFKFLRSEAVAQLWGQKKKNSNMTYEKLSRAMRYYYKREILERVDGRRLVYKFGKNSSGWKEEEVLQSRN
Summary of the method: as §1

Sequence: CGTCCC
- binding signal (FEV): 1.34 fold enrichment (6-mer frequency, TF over GST control)
- binding signal (ETV5): 1.3 fold enrichment (6-mer frequency, TF over GST control)
- binding signal (HSF1): 1.08 fold enrichment (6-mer frequency, TF over GST control)
- binding signal (SPIC): 1.38 fold enrichment (6-mer frequency, TF over GST control)
- binding signal (ELF4): 1.27 fold enrichment (6-mer frequency, TF over GST control)
- binding signal (ELK4): 1.39 fold enrichment (6-mer frequency, TF over GST control)
- binding signal (ETV2): 1.12 fold enrichment (6-mer frequency, TF over GST control)
- binding signal (ELF3): 1.45 fold enrichment (6-mer frequency, TF over GST control)
